The values below come from PubChem BioAssay (NCI).

Each structure is given as a SMILES string. Compounds without any hit were thinned out: in the full panel of roughly 79,000, 15% have a hit. The source made the active and inactive calls. Cut-off read from the data, not from the text of the source: active = growth inhibition above about 70%; inactive = the rest.

A short description of the first assay: NCI Yeast Anticancer Drug Screen. Data for the bub3 strain (AID 167). To be noted: S. cerevisiae bub3 mutant strain, at 50.0 µM, active compounds read high. In a few lines:
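Growth of a checkpoint-deficient yeast mutant is measured after compound exposure. Values represent inhibition relative to vehicle.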
Turning to `N#C/C(=C\C(Cl)=C/c1ccccc1)C(N)=S`, the growth inhibition was 99% (active).
On the same count and under the same terms, to `CC[N+](C)(CC)CCC(=O)/C=C/c1ccccc1` belongs 76.5% (active); to `CC(=O)n1c(=S)n(C(C)=O)c2ccccc21`, 71.1% (active).
In the case of `Nc1ccccc1/C=C1/Sc2cc[nH]c2C1=O`, the growth inhibition is 83.8% (active).
Take `C=C1CC2(CCCC3(CC(=C)C(=O)O3)C2(C)C)OC1=O` (stereo not given): the growth inhibition is 44.6% (inactive).
The same measure, in the same setting: to `O=C1/C(=C\c2ccc(Cl)cc2Cl)Sc2scc(-c3ccc(O)c(O)c3)[n+]21` belongs 85.7% (active); to `COc1cc(OC(C)C)cc2c1C(=O)C(C(O)(O)C(F)(F)F)=CC2=O`, 82.9% (active).
Same read-out and setting: to `Cc1c(N=Nc2ccc(Br)cc2)c(-c2ccccc2)nn1C(N)=S` belongs 96.5% (active); to `COc1ccc2nc3c([N+](=O)[O-])ccc(NCCCN(C)C)c3c(N)c2c1`, 44.5% (inactive); to `CN(C)CCC[Si]1(C)c2ccccc2CCc2ccccc21`, 71.3% (active).
Same read-out and setting: to `CC(=O)N(C)c1cc(NCc2ccccc2)ccc1OCc1ccccc1` belongs 95.7% (active); to `ClCCOCCOc1c(Cl)cc(Cl)c(Cl)c1Cl`, 59.6% (inactive); to `Nc1ccc2nc(N)sc2c1`, -15.2% (inactive).
As for `CC(C)(C)c1cc(C2c3cc4c(cc3OC(O)(CO)C2C(=O)O)OCO4)cc(C(C)(C)C)c1O` (stereo not given) (tested in a mixture with another compound), the growth inhibition is 55% (inactive).
Still for that read-out and setting: to `COc1ccc(C2COc3c(ccc(O)c3O)C2)cc1OC` (stereo not given) belongs 32.9% (inactive); to `Cc1ccc(OCC2CO2)c(Br)c1` (stereo not given), -13.2% (inactive); to `CCN(CC)CCNc1ccc(C)c2sc3c(OC)cccc3c(=O)c12`, 23.4% (inactive).
On the same count and under the same terms, to `CC(C)C(O)C(C)C` belongs 13.7% (inactive); to `O=C1CSC2(CCN(CCCN3c4ccccc4Sc4ccc(Cl)cc43)CC2)N1`, 97.5% (active).
Same read-out and setting: as for `C1=CN2C(c3ccccc3)=NN(c3ccccc3)[C@@H]2c2ccccc21`, the figure is 59.5% (inactive); as for `CC(=O)Nc1ccc(-c2csc(Nc3ccnc4cc(Cl)ccc34)n2)cc1`, 33.3% (inactive); as for `O=C(Nc1ccc(/C=C/c2ccc(NC(=O)c3cc(S(=O)(=O)O)c4cccnc4c3O)cc2S(=O)(=O)O)c(S(=O)(=O)O)c1)c1cc(S(=O)(=O)O)c2cccnc2c1O`, 95.9% (active).
As for `COc1ccccc1C1C2=C(COC2=O)OC(C)(C)Oc2cc3c(cc21)OCO3` (stereo not given), the growth inhibition is 89.7% (active).
The same measure, in the same setting: to `COC(=O)CSc1n[nH]c(-c2ccc(O)c([N+](=O)[O-])c2)n1` belongs 53% (inactive); to `COc1ccc(CN2CCCN(Cc3ccc(OC)cc3OC)C2c2cccc([N+](=O)[O-])c2O)c(OC)c1`, 7.65% (inactive).
Still for that read-out and setting: to `Oc1c(Cl)cc(C(c2cc(Cl)c(O)c(Cl)c2)C(Cl)(Cl)Cl)cc1Cl` belongs 98.8% (active); to `Cc1cc(Cl)cc2c1NC(=O)C2(O)C/C(=N/NC(=O)CC#N)c1cccc([N+](=O)[O-])c1` (stereo not given), 15.4% (inactive).
Same read-out and setting: as for `COc1ccc(C2Oc3ccc(Cl)cc3C=C2[N+](=O)[O-])cc1` (stereo not given), the figure is 84.4% (active); as for `CN(Cc1cc(Cl)cc(Cl)c1O)Cc1c(O)ccc2ccccc12`, 98.6% (active).
For `Cc1c(NC(=O)/C(=N/NC(=S)N=N)C2C(=O)CC(C)(C)CC2=O)c(O)c2ccccc2c1O`, the growth inhibition was 90.9% (active).
The same measure, in the same setting: to `O=C1CCC(Cc2ccccc2Br)C(=O)N1` (stereo not given) belongs -45.5% (inactive).
The same measure, in the same setting: to `O=C1CSc2ccccc2-n2cccc21` belongs -11.2% (inactive); to `CCCc1cc2c(cc1CS(=O)(=O)CC)OCO2`, 16.7% (inactive); to `CS(=O)(=O)C(c1nc2nnc(NC(=O)Nc3ccc(Cl)cc3)n2[nH]c1=O)c1nc2nnc(NC(=O)Nc3ccc(Cl)cc3)n2[nH]c1=O`, 71.3% (active).
Turning to `COc1cc(C2c3cc4c(cc3OC3(O)C=C(C)OC(=O)C23)OCO4)cc(OC)c1OC` (stereo not given), the growth inhibition was 92.3% (active).
The same measure, in the same setting: to `CC(C)OCc1cccc2ccnc(COC(C)C)c12` belongs 20.2% (inactive); to `COc1cc2c(cc1OC)-c1nc(Nc3ccccc3)sc1CC2`, 78.5% (active); to `NC(=O)CCSC(=S)N1CCOCC1`, -1.85% (inactive).
Same read-out and setting: to `CC1=C(c2ccccc2)C(=O)OC1=O` belongs 3.7% (inactive).
On the same count and under the same terms, as for `CC1=C(C)CC2C(=O)C(C(O)CC(C)C)=CC(=O)C2C1` (stereo not given), the figure is 98.2% (active).

The nature of the next assay: NCI Yeast Anticancer Drug Screen. Data for the mlh1 rad18 strain (AID 175). To be noted: S. cerevisiae mlh1 rad18 strain growth inhibition; at 5.0 µM (retest, dose inferred, filed as 0.5); active compounds read high. The method in brief:
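Read-out is yeast growth inhibition, calculated against vehicle-only controls. The compound was applied to a strain engineered with DNA damage repair alterations.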
Turning to `N#C/C(=C\C(Cl)=C/c1ccccc1)C(N)=S`, the growth inhibition is 86% (active).
Still for that read-out and setting: as for `CC[N+](C)(CC)CCC(=O)/C=C/c1ccccc1`, the figure is 11% (inactive).
For `CC(=O)n1c(=S)n(C(C)=O)c2ccccc21`, the growth inhibition was -13% (inactive).
Still for that read-out and setting: as for `Nc1ccccc1/C=C1/Sc2cc[nH]c2C1=O`, the figure is 3% (inactive); as for `C=C1CC2(CCCC3(CC(=C)C(=O)O3)C2(C)C)OC1=O` (stereo not given), 12% (inactive).
Same read-out and setting: to `O=C1/C(=C\c2ccc(Cl)cc2Cl)Sc2scc(-c3ccc(O)c(O)c3)[n+]21` belongs 28% (inactive); to `COc1cc(OC(C)C)cc2c1C(=O)C(C(O)(O)C(F)(F)F)=CC2=O`, -8% (inactive).
Same read-out and setting: to `Cc1c(N=Nc2ccc(Br)cc2)c(-c2ccccc2)nn1C(N)=S` belongs 0% (inactive); to `COc1ccc2nc3c([N+](=O)[O-])ccc(NCCCN(C)C)c3c(N)c2c1`, -14% (inactive); to `CN(C)CCC[Si]1(C)c2ccccc2CCc2ccccc21`, -3% (inactive).
As to `CC(=O)N(C)c1cc(NCc2ccccc2)ccc1OCc1ccccc1`, the growth inhibition was -1% (inactive).
Take `ClCCOCCOc1c(Cl)cc(Cl)c(Cl)c1Cl`: the growth inhibition is 9% (inactive).
With `Nc1ccc2nc(N)sc2c1`, the growth inhibition is -4% (inactive).
Same read-out and setting: as for `CC(C)(C)c1cc(C2c3cc4c(cc3OC(O)(CO)C2C(=O)O)OCO4)cc(C(C)(C)C)c1O` (stereo not given) (tested in a mixture with another compound), the figure is 11% (inactive); as for `COc1ccc(C2COc3c(ccc(O)c3O)C2)cc1OC` (stereo not given), 0% (inactive); as for `Cc1ccc(OCC2CO2)c(Br)c1` (stereo not given), 17% (inactive).
Same read-out and setting: to `CCN(CC)CCNc1ccc(C)c2sc3c(OC)cccc3c(=O)c12` belongs -5% (inactive); to `CC(C)C(O)C(C)C`, 4% (inactive).
Still for that read-out and setting: as for `O=C1CSC2(CCN(CCCN3c4ccccc4Sc4ccc(Cl)cc43)CC2)N1`, the figure is -17% (inactive).
Regarding `C1=CN2C(c3ccccc3)=NN(c3ccccc3)[C@@H]2c2ccccc21`, the growth inhibition was 2% (inactive).
Still for that read-out and setting: to `CC(=O)Nc1ccc(-c2csc(Nc3ccnc4cc(Cl)ccc34)n2)cc1` belongs 3% (inactive).
On to `O=C(Nc1ccc(/C=C/c2ccc(NC(=O)c3cc(S(=O)(=O)O)c4cccnc4c3O)cc2S(=O)(=O)O)c(S(=O)(=O)O)c1)c1cc(S(=O)(=O)O)c2cccnc2c1O`, for which the growth inhibition is 41% (inactive).
Still for that read-out and setting: to `COc1ccccc1C1C2=C(COC2=O)OC(C)(C)Oc2cc3c(cc21)OCO3` (stereo not given) belongs 15% (inactive).
On to `COC(=O)CSc1n[nH]c(-c2ccc(O)c([N+](=O)[O-])c2)n1`, for which the growth inhibition is 30% (inactive).
Still for that read-out and setting: as for `COc1ccc(CN2CCCN(Cc3ccc(OC)cc3OC)C2c2cccc([N+](=O)[O-])c2O)c(OC)c1`, the figure is 16% (inactive).
Same read-out and setting: as for `Oc1c(Cl)cc(C(c2cc(Cl)c(O)c(Cl)c2)C(Cl)(Cl)Cl)cc1Cl`, the figure is 92% (active); as for `Cc1cc(Cl)cc2c1NC(=O)C2(O)C/C(=N/NC(=O)CC#N)c1cccc([N+](=O)[O-])c1` (stereo not given), 1% (inactive); as for `COc1ccc(C2Oc3ccc(Cl)cc3C=C2[N+](=O)[O-])cc1` (stereo not given), 99% (active).
Still for that read-out and setting: as for `CN(Cc1cc(Cl)cc(Cl)c1O)Cc1c(O)ccc2ccccc12`, the figure is 12% (inactive).
Consider `Cc1c(NC(=O)/C(=N/NC(=S)N=N)C2C(=O)CC(C)(C)CC2=O)c(O)c2ccccc2c1O`, for which the growth inhibition is 9% (inactive).
For `O=C1CCC(Cc2ccccc2Br)C(=O)N1` (stereo not given), the growth inhibition is -7% (inactive).
On to `O=C1CSc2ccccc2-n2cccc21`, for which the growth inhibition is 5% (inactive).
For the compound `CCCc1cc2c(cc1CS(=O)(=O)CC)OCO2`, the growth inhibition was -4% (inactive).
The same measure, in the same setting: as for `CS(=O)(=O)C(c1nc2nnc(NC(=O)Nc3ccc(Cl)cc3)n2[nH]c1=O)c1nc2nnc(NC(=O)Nc3ccc(Cl)cc3)n2[nH]c1=O`, the figure is -19% (inactive).
Same read-out and setting: as for `COc1cc(C2c3cc4c(cc3OC3(O)C=C(C)OC(=O)C23)OCO4)cc(OC)c1OC` (stereo not given), the figure is 1% (inactive); as for `CC(C)OCc1cccc2ccnc(COC(C)C)c12`, 28% (inactive).
Take `COc1cc2c(cc1OC)-c1nc(Nc3ccccc3)sc1CC2`: the growth inhibition was -4% (inactive).
Turning to `NC(=O)CCSC(=S)N1CCOCC1`, the growth inhibition was 1% (inactive).
The same measure, in the same setting: to `CC1=C(c2ccccc2)C(=O)OC1=O` belongs 13% (inactive).
The same measure, in the same setting: to `CC1=C(C)CC2C(=O)C(C(O)CC(C)C)=CC(=O)C2C1` (stereo not given) belongs -9% (inactive).
